Assay in all cases: DAPPL (digital affinity profiling via proximity ligation, sequencing); 10 mM Tris-HCl pH 7.5, 50 mM NaCl, 1 mM DTT, 4% glycerol, room temperature, 30 min; GST-TFs on glutathione beads, 16-mer random dsDNA library, 0.1% formaldehyde crosslink after washing; high values mean tight binding
Assay [1] concerns the target T1, ELK1 (Homo sapiens, UniProt P19419 1-428).
T1 sequence: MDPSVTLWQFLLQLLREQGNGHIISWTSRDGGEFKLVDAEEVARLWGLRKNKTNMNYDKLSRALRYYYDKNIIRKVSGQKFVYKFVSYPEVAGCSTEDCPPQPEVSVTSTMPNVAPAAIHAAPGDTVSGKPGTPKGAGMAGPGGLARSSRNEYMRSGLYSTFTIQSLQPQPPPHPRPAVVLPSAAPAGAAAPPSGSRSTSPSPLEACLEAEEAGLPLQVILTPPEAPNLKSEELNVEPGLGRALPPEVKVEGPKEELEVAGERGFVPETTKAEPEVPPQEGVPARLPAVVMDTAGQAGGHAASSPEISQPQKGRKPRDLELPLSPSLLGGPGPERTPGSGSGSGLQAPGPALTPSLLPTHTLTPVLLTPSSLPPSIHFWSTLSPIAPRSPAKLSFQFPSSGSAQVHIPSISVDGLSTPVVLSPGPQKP
The note with it: protein: recombinant; tags: N-terminal GST; dsDNA, one strand shown. In a few lines: (§1)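 A tag-only sample was pooled with DNA-barcoded human transcription factors that had been expressed in yeast as GST fusions and captured on glutathione beads. The pools were incubated for 30 min at room temperature with 200 nmole of a random double-stranded 16-mer DNA library in Tris/NaCl/DTT/glycerol buffer, then washed, crosslinked with 0.1% formaldehyde, proximity-ligated (BsaI/T4 ligase, 1 h, 37 °C), PCR-amplified and sequenced on an Illumina NextSeq500. Binding signal is each hexamer's read frequency for a factor divided by its frequency for the tag-only sample.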

The target of assay [2] is T2, GABPA (Homo sapiens, UniProt Q06546 1-454).
T2 sequence: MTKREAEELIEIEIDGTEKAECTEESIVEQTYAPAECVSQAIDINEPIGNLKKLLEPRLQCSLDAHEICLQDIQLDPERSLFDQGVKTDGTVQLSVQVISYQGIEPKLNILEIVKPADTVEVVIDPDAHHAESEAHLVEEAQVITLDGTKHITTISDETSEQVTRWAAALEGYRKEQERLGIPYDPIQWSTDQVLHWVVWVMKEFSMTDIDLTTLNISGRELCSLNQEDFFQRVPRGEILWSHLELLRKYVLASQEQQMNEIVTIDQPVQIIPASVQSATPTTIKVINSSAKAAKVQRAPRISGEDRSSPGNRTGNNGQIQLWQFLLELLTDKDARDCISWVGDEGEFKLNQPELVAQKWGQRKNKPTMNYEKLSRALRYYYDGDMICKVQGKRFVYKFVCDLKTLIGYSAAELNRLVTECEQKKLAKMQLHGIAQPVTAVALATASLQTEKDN
The note with it: protein: recombinant; tags: N-terminal GST; dsDNA, one strand shown. The essentials:
as §1

Assay [3] has as its target T3, ERG (Homo sapiens, UniProt P11308 1-479).
T3 sequence: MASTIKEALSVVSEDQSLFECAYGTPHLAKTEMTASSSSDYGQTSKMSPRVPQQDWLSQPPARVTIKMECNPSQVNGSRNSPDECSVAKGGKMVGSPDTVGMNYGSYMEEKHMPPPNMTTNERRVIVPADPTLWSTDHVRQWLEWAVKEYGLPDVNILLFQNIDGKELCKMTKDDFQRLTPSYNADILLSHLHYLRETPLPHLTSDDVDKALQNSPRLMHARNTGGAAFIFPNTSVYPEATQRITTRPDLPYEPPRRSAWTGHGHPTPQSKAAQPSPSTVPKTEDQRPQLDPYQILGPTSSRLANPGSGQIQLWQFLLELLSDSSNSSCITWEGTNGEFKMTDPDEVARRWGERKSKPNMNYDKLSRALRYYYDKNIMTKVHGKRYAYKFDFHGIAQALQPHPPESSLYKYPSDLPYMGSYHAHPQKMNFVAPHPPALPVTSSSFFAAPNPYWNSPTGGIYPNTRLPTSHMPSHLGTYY
The settings on record: protein: recombinant; tags: N-terminal GST; dsDNA, one strand shown. The essentials: as §1

Assay [4] addresses ELF1 (Homo sapiens, UniProt P32519 1-619). The settings on record: protein: recombinant; tags: N-terminal GST; dsDNA, one strand shown. The essentials:
as §1

The target in assay [5] is T4, EHF (Homo sapiens, UniProt Q9NZC4 1-300).
T4 sequence: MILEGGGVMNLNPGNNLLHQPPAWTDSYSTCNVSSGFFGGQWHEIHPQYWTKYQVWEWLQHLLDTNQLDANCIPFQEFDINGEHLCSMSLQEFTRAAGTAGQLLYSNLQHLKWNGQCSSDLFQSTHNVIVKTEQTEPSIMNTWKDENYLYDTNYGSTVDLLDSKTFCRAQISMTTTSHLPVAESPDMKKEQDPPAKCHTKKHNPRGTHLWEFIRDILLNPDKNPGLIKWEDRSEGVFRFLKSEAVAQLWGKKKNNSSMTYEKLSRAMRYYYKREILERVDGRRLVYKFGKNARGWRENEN
The settings on record: protein: recombinant; tags: N-terminal GST; dsDNA, one strand shown. In a few lines: as §1

The target in assay [6] is SPIB (Homo sapiens, UniProt Q01892 1-262). The settings on record: protein: recombinant; tags: N-terminal GST; dsDNA, one strand shown. The essentials: as §1
Assay [7] deals with HSF1 (Homo sapiens, UniProt Q00613 1-529). The settings on record: protein: recombinant; tags: N-terminal GST; chain copies: 3; dsDNA, one strand shown. The essentials: as §1
Assay [8] concerns the target ELF4 (Homo sapiens, UniProt Q99607 1-663). The settings on record: protein: recombinant; tags: N-terminal GST; dsDNA, one strand shown. The essentials: as §1
The target in assay [9] is T5, ELK4 (Homo sapiens, UniProt P28324-2 1-405).
T5 sequence: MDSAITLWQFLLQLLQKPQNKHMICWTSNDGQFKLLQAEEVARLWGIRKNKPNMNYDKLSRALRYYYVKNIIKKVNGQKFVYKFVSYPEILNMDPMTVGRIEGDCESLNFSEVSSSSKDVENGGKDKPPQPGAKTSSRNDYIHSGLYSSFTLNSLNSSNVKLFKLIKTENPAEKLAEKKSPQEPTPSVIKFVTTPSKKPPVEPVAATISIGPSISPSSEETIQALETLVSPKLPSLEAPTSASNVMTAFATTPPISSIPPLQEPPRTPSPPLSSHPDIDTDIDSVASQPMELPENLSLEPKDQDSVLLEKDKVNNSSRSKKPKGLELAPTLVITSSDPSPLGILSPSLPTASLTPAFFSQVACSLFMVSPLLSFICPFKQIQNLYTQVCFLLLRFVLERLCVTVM
The settings on record: protein: recombinant; tags: N-terminal GST; dsDNA, one strand shown. The essentials: as §1

Chain of HSF1 (Q00613 whole entry): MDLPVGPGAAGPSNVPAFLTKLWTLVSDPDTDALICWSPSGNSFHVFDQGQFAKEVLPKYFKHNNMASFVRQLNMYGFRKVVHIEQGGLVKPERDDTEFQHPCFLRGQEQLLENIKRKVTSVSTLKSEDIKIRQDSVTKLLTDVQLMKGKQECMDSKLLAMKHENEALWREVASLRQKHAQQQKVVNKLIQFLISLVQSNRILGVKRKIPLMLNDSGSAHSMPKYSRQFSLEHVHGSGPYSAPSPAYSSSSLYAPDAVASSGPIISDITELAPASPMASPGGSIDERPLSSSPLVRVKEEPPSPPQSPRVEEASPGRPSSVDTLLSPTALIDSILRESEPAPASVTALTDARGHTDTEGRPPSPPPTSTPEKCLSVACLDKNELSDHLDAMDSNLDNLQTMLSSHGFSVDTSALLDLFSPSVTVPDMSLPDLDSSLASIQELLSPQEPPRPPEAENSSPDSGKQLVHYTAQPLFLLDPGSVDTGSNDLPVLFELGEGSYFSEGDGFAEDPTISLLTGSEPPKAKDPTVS
Chain of ELF1 (P32519 whole entry): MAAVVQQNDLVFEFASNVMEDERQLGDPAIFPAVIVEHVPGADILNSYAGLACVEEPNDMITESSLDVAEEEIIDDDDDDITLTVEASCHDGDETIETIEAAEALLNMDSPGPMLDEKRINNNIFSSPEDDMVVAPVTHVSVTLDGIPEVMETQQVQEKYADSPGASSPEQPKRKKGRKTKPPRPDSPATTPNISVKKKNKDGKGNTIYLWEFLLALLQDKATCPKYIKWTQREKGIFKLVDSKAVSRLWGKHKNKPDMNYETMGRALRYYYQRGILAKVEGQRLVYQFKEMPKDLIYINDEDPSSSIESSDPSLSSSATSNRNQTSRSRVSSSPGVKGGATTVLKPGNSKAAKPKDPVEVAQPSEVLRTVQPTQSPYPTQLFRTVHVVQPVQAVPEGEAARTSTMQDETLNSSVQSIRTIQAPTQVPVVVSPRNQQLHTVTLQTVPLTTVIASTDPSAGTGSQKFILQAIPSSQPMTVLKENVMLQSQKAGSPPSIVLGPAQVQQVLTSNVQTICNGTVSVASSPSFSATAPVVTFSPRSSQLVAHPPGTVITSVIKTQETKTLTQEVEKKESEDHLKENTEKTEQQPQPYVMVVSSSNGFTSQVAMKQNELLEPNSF
Chain of SPIB (Q01892 whole entry): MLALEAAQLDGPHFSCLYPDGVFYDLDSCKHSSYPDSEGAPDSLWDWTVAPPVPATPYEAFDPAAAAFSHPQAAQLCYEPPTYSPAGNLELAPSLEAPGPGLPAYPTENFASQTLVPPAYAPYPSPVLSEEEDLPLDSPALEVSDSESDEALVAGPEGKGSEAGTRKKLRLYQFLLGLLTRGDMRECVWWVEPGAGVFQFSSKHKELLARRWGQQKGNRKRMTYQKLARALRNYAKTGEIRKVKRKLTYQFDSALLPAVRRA
Chain of ELF4 (Q99607 whole entry): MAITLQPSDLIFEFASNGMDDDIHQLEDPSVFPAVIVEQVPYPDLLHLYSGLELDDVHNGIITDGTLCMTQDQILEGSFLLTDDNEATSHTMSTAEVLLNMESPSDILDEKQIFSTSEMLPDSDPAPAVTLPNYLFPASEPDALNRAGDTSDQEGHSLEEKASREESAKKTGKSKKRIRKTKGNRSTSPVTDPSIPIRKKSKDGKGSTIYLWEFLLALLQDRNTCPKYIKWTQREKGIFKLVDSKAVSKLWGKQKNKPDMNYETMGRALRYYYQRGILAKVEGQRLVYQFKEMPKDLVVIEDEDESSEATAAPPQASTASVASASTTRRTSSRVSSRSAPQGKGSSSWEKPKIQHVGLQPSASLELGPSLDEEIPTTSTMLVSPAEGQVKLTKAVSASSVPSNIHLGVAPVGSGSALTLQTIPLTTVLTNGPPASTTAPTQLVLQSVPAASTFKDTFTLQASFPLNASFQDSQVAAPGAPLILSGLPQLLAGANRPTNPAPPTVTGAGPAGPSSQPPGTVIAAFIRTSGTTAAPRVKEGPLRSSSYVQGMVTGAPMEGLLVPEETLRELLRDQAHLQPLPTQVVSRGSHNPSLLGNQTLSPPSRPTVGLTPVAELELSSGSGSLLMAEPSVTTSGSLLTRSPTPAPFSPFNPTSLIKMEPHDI

On to GCGAAT, for which the binding signal in [1] is 1.07 fold enrichment (6-mer frequency, TF over GST control); in assay [2], 1.05 fold enrichment (6-mer frequency, TF over GST control); in assay [3], 1.08 fold enrichment (6-mer frequency, TF over GST control); in assay [4], 1.11 fold enrichment (6-mer frequency, TF over GST control); in [5], 1.17 fold enrichment (6-mer frequency, TF over GST control); in assay [6], 1 fold enrichment (6-mer frequency, TF over GST control). The binding signal in assay [7] was 1.27 fold enrichment (6-mer frequency, TF over GST control); in assay [8] it was 1.02 fold enrichment (6-mer frequency, TF over GST control); in assay [9], 1.17 fold enrichment (6-mer frequency, TF over GST control).

Source of the values: paper PMC7862700, “An all-to-all approach to the identification of sequence-specific readers for epigenetic DNA modifications on cytosine”.
